Tests used:
Assay type in all cases: functional
Plasmodium falciparum [1] = experiment: GSK_TCMDC: Inhibition of Plasmodium falciparum 3D7 in whole red blood cells, using parasite LDH activity as an index of growth. Test compounds present at 2uM
Plasmodium falciparum [2] = experiment: GSK_TCMDC: Inhibition of Plasmodium falciparum Dd2 in whole red blood cells, using parasite LDH activity as an index of growth. Test compounds present at 2uM
HepG2 = experiment: GSK_TCMDC: Percent inhibition of human HepG2 cell line. Test compounds present at 10uM.

SMILES	Inhibition (Plasmodium falciparum [1])	Inhibition (Plasmodium falciparum [2])	Inhibition (HepG2)
Cc1cc(N(CCN2CCCCC2)CCN2CCCCC2)nc(Nc2ccc(Cl)cc2)n1.Cl	100%	79%	19%
O=C(NCCCCN1CCC(c2ccc3c(c2OCc2ccncc2)CCCC3)CC1)c1ccc(NC(=O)c2ccc(Cl)cc2)cc1	100%	99%	62%
Cl.N=C(N)Nc1nccc(NCc2ccccc2)n1	88%	48%	95%
CC(C)CCNCc1ccc(OCc2cccc(COc3ccc(CNCCC(C)C)cc3I)c2)c(I)c1.Cl	91%	49%	99%
Cn1nc(-c2ccc(Cl)cc2)c2cc(C(=O)NCCN3CCOCC3)sc21	97%	29%	21%
Cc1cccc2nc(-c3cccc(-c4cccc(NC(=O)c5ccncc5)c4)c3)[nH]c12	100%	78%	22%
O=C(/C=C/c1ccc(Cl)c(Cl)c1)NCCCCCN1CCC(NC(=O)Nc2cc(Cl)nc(Cl)c2)CC1	100%	2%	4%
N=c1c(C(=O)NCc2ccccc2)cc2c(=O)n3ccccc3nc2n1CCc1ccccc1	99%	25%	5%
Nc1nccc2ccc(-c3ccsc3)cc12.O=C(O)C(F)(F)F	100%	89%	38%

— ChEMBL document CHEMBL1157539, “Thousands of chemical starting points for antimalarial lead identification” (Nature, 2010)
